# Screens (PubChem BioAssay)
# Most compounds without a hit are left out; they make up all but 0.9% or so of the library.
# TR-FRET SRC-2 ct: TR-FRET signal artefacts, primary screen, artefact control for PPARgamma SRC-2 agonist project, biochemical; TR-FRET ratio at 8 µM; 0.4% of 200,000 active; TR-FRET artefact counter-screen; active compounds read high; AID 1049, 2008; in the data active means TR-FRET ratio above about 2000
# PPARg SRC3 recr: PPARgamma agonists recruiting SRC-3 coactivator, primary screen, biochemical. AID 731, 2007. activation, % at 8 µM. 0.26% of 200,000 active. biochemical PPARgamma/SRC-3 coactivator recruitment assay; in the data active means activation above about 23%;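 further: 0% = DMSO and 100% = reference agonist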
# SRC3 TRFRET art: TR-FRET detection interference compounds, artefact control for PPARgamma SRC-3 recruitment agonists, biochemical, TR-FRET ratio; TR-FRET artefact counter-screen, PPARgamma/SRC-3 format; active compounds read high; TR-FRET ratio at 8 µM; 0.39% of 99,000 active; AID 1048, 2008; in the data active means TR-FRET ratio above about 2000
# SRC1 TRFRET art: TR-FRET detection interference compounds, primary screen, artefact control for PPARgamma SRC-1 recruitment agonists, biochemical, TR-FRET emission ratio; TR-FRET ratio at 8 µM; AID 1051, 2008; TR-FRET detection artefact counter-screen; active compounds read high; 0.34% of 99,000 active; in the data active means TR-FRET ratio above about 2300
# PPARg SRC2 recr: agonists of PPARg-SRC-2 recruitment, primary screen, biochemical, HTS. Peroxisome proliferator-activated receptor gamma (Homo sapiens), P37231. PPARgamma LBD-SRC-2 recruitment. activation, % at 8 µM. 0.34% of 200,000 active. AID 1032, 2008;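 further: 0% = vehicle and 100% = reference agonist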
# PPARg SRC-1 ag: PPARgamma agonists recruiting SRC-1 coactivator, primary screen, biochemical. Peroxisome proliferator-activated receptor gamma (Homo sapiens), P37231. PPARgamma-SRC-1 coactivator recruitment biochemical assay. activation, % at 8 µM. 0.41% of 200,000 active; in the data active means activation above about 19%;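 further: 0% = DMSO and 100% = reference agonist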
# PPARg SRC2 conf: agonists of PPARgamma SRC-2 coactivator recruitment, confirmation, biochemical, HTS. shares compounds with PPARg SRC3 recr. biochemical SRC-2 recruitment by PPARgamma. activation, % at 8 µM. 52% of 790 active. AID 1297, 2008;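 further: 0% = vehicle alone and 100% = reference agonist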
# PPARg SRC1 ag: PPARgamma agonists recruiting SRC-1 coactivator, confirmation, biochemical. shares compounds with PPARg SRC3 recr. PPARgamma–SRC-1 coactivator recruitment biochemical assay. activation, % at 8 µM. 43% of 790 active. AID 1300, 2008; in the data active means activation above about 20%;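 further: 0% = vehicle wells and 100% = reference agonist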
# PPARg SRC3 ag: PPARgamma-driven SRC-3 coactivator recruitment agonists, confirmation, biochemical. shares compounds with PPARg SRC3 recr. biochemical PPARgamma-SRC-3 coactivator recruitment, agonist mode. activation, % at 8 µM. 29% of 790 active. AID 1301, 2008; in the data active means activation above about 24%;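 further: 0% = vehicle wells and 100% = reference agonist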
# Target sequence (P37231 whole entry, looked up): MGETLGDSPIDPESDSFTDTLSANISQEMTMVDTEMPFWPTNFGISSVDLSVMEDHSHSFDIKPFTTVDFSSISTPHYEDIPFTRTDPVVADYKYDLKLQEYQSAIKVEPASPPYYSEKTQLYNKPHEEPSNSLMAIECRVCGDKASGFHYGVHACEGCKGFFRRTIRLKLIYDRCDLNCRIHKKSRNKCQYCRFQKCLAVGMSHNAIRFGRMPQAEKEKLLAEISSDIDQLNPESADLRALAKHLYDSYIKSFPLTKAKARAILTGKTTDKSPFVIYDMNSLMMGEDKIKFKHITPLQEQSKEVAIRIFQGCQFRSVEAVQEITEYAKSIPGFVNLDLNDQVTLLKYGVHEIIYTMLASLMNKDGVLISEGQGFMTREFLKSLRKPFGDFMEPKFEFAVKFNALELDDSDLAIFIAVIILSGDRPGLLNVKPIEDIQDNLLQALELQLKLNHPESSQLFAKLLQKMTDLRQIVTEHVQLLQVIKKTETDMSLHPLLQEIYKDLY
# Target sequence (Q9Y6Q9 whole entry, looked up): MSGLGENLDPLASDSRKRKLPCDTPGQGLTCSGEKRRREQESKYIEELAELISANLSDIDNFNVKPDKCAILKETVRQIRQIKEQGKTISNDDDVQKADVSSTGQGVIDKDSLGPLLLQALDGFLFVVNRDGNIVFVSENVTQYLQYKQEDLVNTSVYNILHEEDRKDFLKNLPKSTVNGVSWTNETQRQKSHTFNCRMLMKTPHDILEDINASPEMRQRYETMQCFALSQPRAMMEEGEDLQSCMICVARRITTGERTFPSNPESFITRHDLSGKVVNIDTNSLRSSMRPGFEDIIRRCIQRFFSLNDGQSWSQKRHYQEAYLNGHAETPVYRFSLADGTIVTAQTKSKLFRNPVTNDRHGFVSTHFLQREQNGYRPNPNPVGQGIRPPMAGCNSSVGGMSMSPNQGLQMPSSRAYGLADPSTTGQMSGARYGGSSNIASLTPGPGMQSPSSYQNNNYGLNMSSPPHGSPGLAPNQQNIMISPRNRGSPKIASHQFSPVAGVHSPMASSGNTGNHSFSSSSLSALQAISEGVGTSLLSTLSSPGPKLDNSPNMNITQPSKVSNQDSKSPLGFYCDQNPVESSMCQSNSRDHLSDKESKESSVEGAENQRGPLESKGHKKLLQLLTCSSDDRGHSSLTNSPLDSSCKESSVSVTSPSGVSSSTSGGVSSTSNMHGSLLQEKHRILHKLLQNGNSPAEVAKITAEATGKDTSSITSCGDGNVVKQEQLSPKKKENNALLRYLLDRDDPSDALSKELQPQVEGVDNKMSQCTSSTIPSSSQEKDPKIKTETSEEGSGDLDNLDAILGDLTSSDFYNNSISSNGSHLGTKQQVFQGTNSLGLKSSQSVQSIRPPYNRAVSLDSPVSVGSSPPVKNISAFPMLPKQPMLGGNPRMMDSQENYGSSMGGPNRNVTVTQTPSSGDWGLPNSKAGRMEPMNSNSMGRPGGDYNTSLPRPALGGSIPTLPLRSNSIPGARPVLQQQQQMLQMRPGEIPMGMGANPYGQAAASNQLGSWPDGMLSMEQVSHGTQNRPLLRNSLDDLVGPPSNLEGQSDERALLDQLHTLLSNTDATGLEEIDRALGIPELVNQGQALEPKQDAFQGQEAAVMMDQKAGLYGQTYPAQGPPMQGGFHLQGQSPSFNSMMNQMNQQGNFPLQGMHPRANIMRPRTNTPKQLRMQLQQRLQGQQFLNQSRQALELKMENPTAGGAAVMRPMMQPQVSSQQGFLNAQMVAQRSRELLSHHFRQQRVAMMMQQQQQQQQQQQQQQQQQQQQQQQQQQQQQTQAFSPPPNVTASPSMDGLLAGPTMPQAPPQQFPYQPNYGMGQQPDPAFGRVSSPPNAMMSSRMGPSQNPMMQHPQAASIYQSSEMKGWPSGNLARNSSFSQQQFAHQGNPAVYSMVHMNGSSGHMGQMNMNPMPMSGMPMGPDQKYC
# * hit, by the source's call; · = no result given. Unless noted, no stated cut-off is given here; in the data, active means activation above about 22%; inactive means the rest.
SMILES,TR-FRET SRC-2 ct,PPARg SRC3 recr,SRC3 TRFRET art,SRC1 TRFRET art,PPARg SRC2 recr,PPARg SRC-1 ag,PPARg SRC2 conf,PPARg SRC1 ag,PPARg SRC3 ag
O=C(C1=C(O)C(=O)N(CCc2ccccc2)C1c1ccncc1)c1cc2ccccc2o1 (stereo unspecified),2092*,10,2106*,2514*,25*,21*,26*,18,18
CC(=O)c1cc(NC(=O)c2cccc(C(F)(F)F)c2)c(=O)oc1/C=C/N(C)C,1377,-7,·,·,-4,6,·,·,·
CCOC(=O)CSc1c(-c2cccs2)[nH]c2ccccc12,1827,14,1749,1981,25*,13,32*,23*,19
Cc1onc(-c2c(F)cccc2Cl)c1C(=O)Nc1nnc(C2CC2)s1,1619,7,·,·,8,7,·,·,·
CCSc1nnc(NC(=O)CSc2nc3c(cc2C#N)CCCC3)s1,1783,8,·,·,10,2,·,·,·
NC(=O)CSc1ncnc2c1oc1ccccc12,4661*,153*,·,·,110*,120*,76*,55*,53*
c1cc2c(cnc3cscc32)s1,2391*,29*,2526*,3316*,53*,49*,62*,51*,42*
Fc1cc(F)cc(NC(=S)N2CCN(c3ncccn3)CC2)c1,1705,4,1747,1757,7,5,·,·,·
CCOC(=O)CSc1cc(=O)n(CC)c2ccccc12,2136*,32*,·,·,36*,28*,27*,17,19
O=C(CSc1nnc(COc2cccc3cccnc23)o1)N1CCc2ccccc21,1448,14,·,·,0,20*,5,3,7
O=C1NC(c2ccccc2)C(C(=O)c2cccs2)=C1O (stereo unspecified),1704,14,·,·,10,20*,10,8,7
CC(O)Cc1cn([C@@H](CCCCN)C(=O)N2CCNCC2)nn1 (stereo partly specified),1635,0,1528,1804,3,-1,·,·,·
Nn1c(-c2ccco2)n[nH]c1=S,1580,0,·,·,3,1,·,·,·
CCCN1CCN(CCCNC(=O)Cn2nc(-c3ccc(Cl)cc3)ccc2=O)CC1,1393,6,·,·,1,-2,·,·,·
CCSc1nnc(-c2ccccc2SC)o1,2020*,11,1975,2385*,19,20*,27*,20*,18
COC(=O)c1ccc(NC(=O)CSc2ccccc2)cc1,1612,5,1619,1964,-5,2,·,·,·
Nc1ccc(Nc2nc(-c3ccncc3)cs2)cc1,1644,33*,·,·,19,11,5,3,3
CCCn1cc(SCC(=O)Nc2ccc3c(c2)OCO3)c2ccccc21,1751,15,·,·,11,5,·,·,·
O=C(N/N=C/C(Br)=C/c1ccccc1)NC1CCCCC1,1543,8,1424,1911,2,3,·,·,·
Cn1c(=O)c2c(nc(SCC(=O)NCc3ccco3)n2C)n(C)c1=O,1715,4,·,·,15,2,·,·,·
Cc1c(C2(O)C(=O)Nc3ccc(F)cc32)c(=O)n(-c2ccccc2)n1C (stereo unspecified),1492,-5,·,·,0,-2,·,·,·
COc1ccc(OCC(=O)Nc2cccc(NC(=O)COc3ccc(OC)cc3)n2)cc1,1570,10,·,·,15,9,·,·,·
Cc1nn(C)c(-c2n[nH]c(=S)n2-c2ccccc2)c1Cl,2081*,21,2211*,2273,14,24*,22,16,18
COc1ccc(-c2nn(CC(=O)Nc3ccc(Cl)c(Cl)c3)c(=O)c3ccccc23)cc1,2357*,22,·,·,-3,19*,11,13,8
CCN1CCCC1CNC(=O)CSc1cc(=O)n(CC)c2ccccc12 (stereo unspecified),2187*,42*,·,·,26*,23*,27*,15,18
SMILES,TR-FRET SRC-2 ct,PPARg SRC3 recr,SRC3 TRFRET art,SRC1 TRFRET art,PPARg SRC2 recr,PPARg SRC-1 ag,PPARg SRC2 conf,PPARg SRC1 ag,PPARg SRC3 ag
COc1ccc(S(=O)(=O)N2CCC(N3CCN(Cc4ccccc4)CC3)CC2)cc1,1489,-4,1572,1599,-3,-3,·,·,·
O=C(CCCn1c(=S)[nH]c2cc3c(cc2c1=O)OCO3)N1CCN(c2ccccc2F)CC1,1568,-1,·,·,5,-1,·,·,·
CCCC1CCC(C(=O)Nn2c(C)nc3ccccc3c2=O)CC1 (stereo unspecified),1484,3,·,·,-3,5,·,·,·
O=C(c1cc([N+](=O)[O-])ccc1Cl)N1CCN(c2ccccc2)CC1,1564,1,1636,1897,-2,1,·,·,·
Nc1cc2nsnc2cc1Br,6354*,334*,·,·,265*,230*,225*,167*,150*
N#Cc1cc2c(nc1SCc1ccccc1)CCCCC2,1973*,9,·,·,35*,12,37*,33*,24*
CCC1Oc2ccccc2N(CC(=O)NCc2cccs2)C1=O (stereo unspecified),1643,4,1720,1816,-1,7,·,·,·
CCN(CC)c1ccc(/C=C2\NC(=O)NC2=O)cc1,1573,13,1594,2555*,25*,15,11,9,7
